Experimental data as given in the supplement of paper PMC10849652.
The full data set covers some 7,900 targets. This sample favours those with a hit. About 0.6% of all pairs of compound and target were hits.

Columns and labels:
Assay in all cases: log2 fold change, soluble protein after heating vs DMSO (PISA); higher = thermal stabilisation; K562 cells, 10 uM, 30 min; active = over 0.2 and 3.5 SD of the protein, either way, in both replicates (recomputed)
erlotinib = compound: C#Cc1cccc(Nc2ncnc3cc(OCCOC)c(OCCOC)cc23)c1 [erlotinib]
How it was run: (§1)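 Soluble protein was quantified by TMTpro 16plex LC-MS/MS after channel sums were equalised. It was obtained as the supernatant after 21,000xg for 90 min from pooled aliquots of K562 cells (2×10^6 cells/mL, 10 μM compound, 30 min) heated for 3 min across 48°C-58°C and extracted in PBS with 0.5% NP-40 at 4°C. Thermal stability values are relative to control samples and come from duplicates. They are given as log2 fold changes.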

[1] = compound: C/C(=N\NC(=O)C1=CC(=CC=C1)S(=O)(=O)N2CCOCC2)/C3=C(C=CC(=C3)Cl)O
How it was run: as §1

[2] = compound: C1=CC(=C(C=C1Cl)C2=NC3=NC=CN=C3C(=N2)NC4=CC=NC=C4)F
How it was run: as §1

[3] = compound: C1=CC(=CC=C1C2=NC3=C(N2)C=C(C=C3)C(=O)N)OC4=CC=C(C=C4)Cl
How it was run: as §1

[4] = compound: C1=CC2=C(C=CC(=C2)/C=C\3/C(=O)NC(=NCC4=CC=CS4)S3)N=C1
How it was run: as §1

[5] = compound: C1=CC2=NC=CN=C2C=C1/C=C/3\C(=O)NC(=O)S3
How it was run: as §1

[6] = compound: C1=CC=C(C=C1)C2=NC(=C(N2)C3=CC=NC=C3)C4=CC(=C(C=C4)Cl)O
How it was run: as §1

[7] = compound: C1=CC=C2C(=C1)C3=NNC4=CC=CC(=C43)C2=O
How it was run: as §1

[8] = compound: C1CCN(C1)C(=O)NC2=CC=CC(=C2)NC3=NC=C(C(=N3)NCCC4=CN=CN4)Br
How it was run: as §1

[9] = compound: C1CN(CCC1(CC2=CC=C(C=C2)Cl)N)C3=NC=NC4=C3C=CN4
How it was run: as §1

Measured: log2 fold change

PSMD2 (UniProt Q13200)
inactive: erlotinib -0.095 | [1] -0.095 | [2] -0.042 | [3] -0.001 | [4] -0.043 | [5] -0.024 | [6] 0.007 | [7] 0.016 | [8] 0.005 | [9] -0.021

PRKCA (UniProt P17252)
inactive: erlotinib 0.117 | [1] 0.041 | [2] 0.04 | [3] -0.009 | [4] 0.127 | [5] 0.016 | [6] -0.019 | [7] -0.006 | [8] 0.008 | [9] -0.074

PJA2 (UniProt O43164)
inactive: erlotinib -0.006 | [1] -0.047 | [2] -0.049 | [3] 0.018 | [4] 0.003 | [5] 0.071 | [6] -0.061 | [7] -0.112 | [8] -0.024 | [9] -0.009

PGGHG (UniProt Q32M88)
active: [4] -0.44
inactive: erlotinib 0.059 | [1] 0.114 | [2] 0.024 | [3] 0.002 | [5] 0.048 | [6] -0.049 | [7] -0.248 | [8] -0.225 | [9] 0.119

PSMB9 (UniProt P28065)
Chain of UniProt P28065 (P28065 whole entry, looked up): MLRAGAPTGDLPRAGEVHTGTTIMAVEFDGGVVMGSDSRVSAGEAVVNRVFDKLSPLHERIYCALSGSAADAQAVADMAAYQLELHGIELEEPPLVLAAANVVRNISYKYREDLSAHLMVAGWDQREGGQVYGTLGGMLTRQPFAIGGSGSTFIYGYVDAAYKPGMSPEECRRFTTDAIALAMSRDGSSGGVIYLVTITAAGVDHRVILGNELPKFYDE
inactive: erlotinib -0.158 | [2] -0.116 | [3] 0.113 | [4] 0.174 | [5] -0.142 | [7] -0.006
active: [1] -0.633

PRKAR2B (UniProt P31323)
inactive: erlotinib -0.017 | [1] 0.066 | [2] -0.082 | [3] 0.16 | [4] -0.004 | [5] 0.012 | [6] -0.058 | [7] -0.083
active: [8] -0.449 | [9] -0.636

PKM (UniProt P14618)
inactive: erlotinib 0.008 | [1] -0.005 | [2] 0.052 | [3] 0.003 | [4] 0.002 | [5] -0.003 | [6] -0.016 | [7] -0.011 | [8] -0.006 | [9] 0.029

POTEI (UniProt P0CG38)
inactive: erlotinib 0.023 | [1] 0.007 | [2] -0.009 | [3] 0.011 | [4] -0.037 | [5] -0.052 | [6] 0.045 | [7] 0.038 | [8] -0.003 | [9] 0.046

PRKCB isoform 2 (UniProt P05771)
inactive: erlotinib 0.038 | [1] 0.031 | [2] 0.038 | [3] 0 | [4] 0.086 | [5] 0.004 | [6] 0.021 | [7] 0.037 | [8] 0 | [9] -0.067

PRR14L (UniProt Q5THK1)
inactive: [1] -0.168 | [4] 0.16 | [7] -0.091 | [8] 0.166 | [9] -0.023

PSMC1 (UniProt G3V4X1)
inactive: erlotinib 0.149 | [3] -0.001

PUF60 isoform 2 (UniProt Q9UHX1)
inactive: [1] 0.242 | [4] -0.242 | [5] 0.086 | [6] 0.05 | [7] 0.046 | [8] -0.148 | [9] -0.148

PRKX (UniProt P51817)
inactive: erlotinib 0.169 | [3] 0.035 | [5] 0

PPP1R12B isoform 6 (UniProt O60237)
Chain of UniProt O60237 (O60237 whole entry, looked up): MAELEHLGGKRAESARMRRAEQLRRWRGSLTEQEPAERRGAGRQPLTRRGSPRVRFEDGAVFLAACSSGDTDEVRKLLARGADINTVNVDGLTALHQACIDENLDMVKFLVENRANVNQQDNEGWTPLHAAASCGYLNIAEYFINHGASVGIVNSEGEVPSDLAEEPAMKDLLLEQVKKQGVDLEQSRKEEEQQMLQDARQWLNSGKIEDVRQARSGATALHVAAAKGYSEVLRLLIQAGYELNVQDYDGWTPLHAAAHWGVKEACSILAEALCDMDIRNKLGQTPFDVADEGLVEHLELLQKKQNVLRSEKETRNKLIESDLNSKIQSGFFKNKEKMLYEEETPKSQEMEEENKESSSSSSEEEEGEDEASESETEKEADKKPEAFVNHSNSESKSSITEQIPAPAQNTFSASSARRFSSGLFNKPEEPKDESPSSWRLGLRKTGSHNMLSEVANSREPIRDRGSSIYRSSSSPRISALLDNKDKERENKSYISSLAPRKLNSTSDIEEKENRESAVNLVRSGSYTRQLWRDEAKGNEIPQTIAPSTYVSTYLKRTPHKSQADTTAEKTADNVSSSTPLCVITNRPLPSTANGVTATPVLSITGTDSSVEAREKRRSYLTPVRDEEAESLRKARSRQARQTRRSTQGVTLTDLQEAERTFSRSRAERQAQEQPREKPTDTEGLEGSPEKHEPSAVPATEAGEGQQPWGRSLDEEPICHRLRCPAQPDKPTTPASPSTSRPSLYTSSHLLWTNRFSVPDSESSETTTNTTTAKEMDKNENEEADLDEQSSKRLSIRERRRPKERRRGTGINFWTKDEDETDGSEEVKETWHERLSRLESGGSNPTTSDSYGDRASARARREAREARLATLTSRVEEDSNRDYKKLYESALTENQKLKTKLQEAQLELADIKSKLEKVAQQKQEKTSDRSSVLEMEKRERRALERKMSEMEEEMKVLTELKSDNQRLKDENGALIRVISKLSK
inactive: erlotinib 0.226 | [3] 0.001 | [5] -0.081

PNPLA4 (UniProt P41247)
inactive: erlotinib 0.426 | [1] 0.13 | [3] -0.176 | [4] -0.148 | [5] 0.133 | [6] -0.084 | [7] 0.059 | [8] 0.108 | [9] 0.029

PSMC3 (UniProt E9PLG2)
inactive: [2] -0.437 | [5] 0.151 | [8] 0.27 | [9] -0.045

PSMD8 (UniProt K7ERW6)
inactive: [8] 0.052 | [9] -0.148

PEX5 isoform 4 (UniProt P50542)
inactive: erlotinib -0.133 | [1] -0.143 | [2] -0.036 | [3] 0.076 | [4] 0.048 | [6] 0.016 | [7] -0.082 | [8] 0.097 | [9] -0.078

PLCXD1 (UniProt Q9NUJ7)
inactive: [5] 0.025 | [6] -0.012

PTEN isoform 2 (UniProt P60484)
inactive: erlotinib 0.264 | [3] 0.061 | [6] 0.178

PRKD3 (UniProt O94806)
inactive: erlotinib 0.051 | [1] 0.373 | [3] 0.013 | [4] -0.197 | [5] 0.034 | [6] 0.055 | [7] -0.507

POGZ (UniProt Q7Z3K3)
inactive: erlotinib 0.006 | [1] 0.085 | [2] 0.044 | [3] 0.033 | [4] -0.172 | [6] 0.023 | [7] 0.082 | [8] 0.026 | [9] 0.115

PUM1 (UniProt Q14671)
inactive: erlotinib 0.308 | [1] 0.035 | [3] 0.15 | [4] -0.034 | [7] 0.051 | [8] -0.045 | [9] -0.024

PGK2 (UniProt P07205)
inactive: [1] -0.055 | [2] -0.082 | [4] 0.152 | [5] -0.018 | [6] -0.057 | [7] -0.012 | [8] 0.034 | [9] 0.029

PSMA3 (UniProt H0YJ03)
active: [1] -0.698
inactive: [4] 0.095 | [6] -0.065 | [7] -0.006 | [8] -0.027 | [9] 0.2

POLB (UniProt P06746)
inactive: erlotinib -0.236 | [2] -0.186 | [3] 0.094 | [6] 0 | [8] -0.118 | [9] 0.002

PTP4A3 (UniProt O75365)
inactive: [5] -0.041

PSMA3 (UniProt G3V4X5)
inactive: [5] 0.051 | [6] 0.348

PCID2 (UniProt Q5JVF3)
inactive: erlotinib 0.086 | [2] -0.088 | [3] -0.021 | [5] 0.028 | [6] -0.005 | [8] -0.086 | [9] -0.161

PMS2CL (UniProt Q68D20)
inactive: [2] 0.094 | [6] -0.023

PIAS4 (UniProt Q8N2W9)
inactive: [2] 0.061 | [6] -0.214 | [8] 0.129 | [9] -0.045

PHC3 isoform 7 (UniProt Q8NDX5)
inactive: erlotinib 0.08 | [2] 0.24 | [3] -0.002 | [5] 0.174

PI4K2B (UniProt Q8TCG2)
inactive: erlotinib -0.003 | [1] -0.008 | [3] 0.065 | [4] 0.004 | [5] 0.016 | [6] -0.019 | [7] -0.007 | [8] 0.048 | [9] -0.173

PTK2B (UniProt Q14289)
inactive: erlotinib 0.225 | [1] 0.063 | [3] 0.059 | [4] 0.048 | [5] 0.058 | [6] 0.008 | [7] -0.066 | [8] 0.025 | [9] 0.105

PAN2 (UniProt Q504Q3)
inactive: [5] 0.044

PRKD2 (UniProt M0R346)
inactive: [2] -0.066 | [5] -0.032

PCNX1 (UniProt Q96RV3)
Chain of UniProt Q96RV3 (Q96RV3 whole entry, looked up): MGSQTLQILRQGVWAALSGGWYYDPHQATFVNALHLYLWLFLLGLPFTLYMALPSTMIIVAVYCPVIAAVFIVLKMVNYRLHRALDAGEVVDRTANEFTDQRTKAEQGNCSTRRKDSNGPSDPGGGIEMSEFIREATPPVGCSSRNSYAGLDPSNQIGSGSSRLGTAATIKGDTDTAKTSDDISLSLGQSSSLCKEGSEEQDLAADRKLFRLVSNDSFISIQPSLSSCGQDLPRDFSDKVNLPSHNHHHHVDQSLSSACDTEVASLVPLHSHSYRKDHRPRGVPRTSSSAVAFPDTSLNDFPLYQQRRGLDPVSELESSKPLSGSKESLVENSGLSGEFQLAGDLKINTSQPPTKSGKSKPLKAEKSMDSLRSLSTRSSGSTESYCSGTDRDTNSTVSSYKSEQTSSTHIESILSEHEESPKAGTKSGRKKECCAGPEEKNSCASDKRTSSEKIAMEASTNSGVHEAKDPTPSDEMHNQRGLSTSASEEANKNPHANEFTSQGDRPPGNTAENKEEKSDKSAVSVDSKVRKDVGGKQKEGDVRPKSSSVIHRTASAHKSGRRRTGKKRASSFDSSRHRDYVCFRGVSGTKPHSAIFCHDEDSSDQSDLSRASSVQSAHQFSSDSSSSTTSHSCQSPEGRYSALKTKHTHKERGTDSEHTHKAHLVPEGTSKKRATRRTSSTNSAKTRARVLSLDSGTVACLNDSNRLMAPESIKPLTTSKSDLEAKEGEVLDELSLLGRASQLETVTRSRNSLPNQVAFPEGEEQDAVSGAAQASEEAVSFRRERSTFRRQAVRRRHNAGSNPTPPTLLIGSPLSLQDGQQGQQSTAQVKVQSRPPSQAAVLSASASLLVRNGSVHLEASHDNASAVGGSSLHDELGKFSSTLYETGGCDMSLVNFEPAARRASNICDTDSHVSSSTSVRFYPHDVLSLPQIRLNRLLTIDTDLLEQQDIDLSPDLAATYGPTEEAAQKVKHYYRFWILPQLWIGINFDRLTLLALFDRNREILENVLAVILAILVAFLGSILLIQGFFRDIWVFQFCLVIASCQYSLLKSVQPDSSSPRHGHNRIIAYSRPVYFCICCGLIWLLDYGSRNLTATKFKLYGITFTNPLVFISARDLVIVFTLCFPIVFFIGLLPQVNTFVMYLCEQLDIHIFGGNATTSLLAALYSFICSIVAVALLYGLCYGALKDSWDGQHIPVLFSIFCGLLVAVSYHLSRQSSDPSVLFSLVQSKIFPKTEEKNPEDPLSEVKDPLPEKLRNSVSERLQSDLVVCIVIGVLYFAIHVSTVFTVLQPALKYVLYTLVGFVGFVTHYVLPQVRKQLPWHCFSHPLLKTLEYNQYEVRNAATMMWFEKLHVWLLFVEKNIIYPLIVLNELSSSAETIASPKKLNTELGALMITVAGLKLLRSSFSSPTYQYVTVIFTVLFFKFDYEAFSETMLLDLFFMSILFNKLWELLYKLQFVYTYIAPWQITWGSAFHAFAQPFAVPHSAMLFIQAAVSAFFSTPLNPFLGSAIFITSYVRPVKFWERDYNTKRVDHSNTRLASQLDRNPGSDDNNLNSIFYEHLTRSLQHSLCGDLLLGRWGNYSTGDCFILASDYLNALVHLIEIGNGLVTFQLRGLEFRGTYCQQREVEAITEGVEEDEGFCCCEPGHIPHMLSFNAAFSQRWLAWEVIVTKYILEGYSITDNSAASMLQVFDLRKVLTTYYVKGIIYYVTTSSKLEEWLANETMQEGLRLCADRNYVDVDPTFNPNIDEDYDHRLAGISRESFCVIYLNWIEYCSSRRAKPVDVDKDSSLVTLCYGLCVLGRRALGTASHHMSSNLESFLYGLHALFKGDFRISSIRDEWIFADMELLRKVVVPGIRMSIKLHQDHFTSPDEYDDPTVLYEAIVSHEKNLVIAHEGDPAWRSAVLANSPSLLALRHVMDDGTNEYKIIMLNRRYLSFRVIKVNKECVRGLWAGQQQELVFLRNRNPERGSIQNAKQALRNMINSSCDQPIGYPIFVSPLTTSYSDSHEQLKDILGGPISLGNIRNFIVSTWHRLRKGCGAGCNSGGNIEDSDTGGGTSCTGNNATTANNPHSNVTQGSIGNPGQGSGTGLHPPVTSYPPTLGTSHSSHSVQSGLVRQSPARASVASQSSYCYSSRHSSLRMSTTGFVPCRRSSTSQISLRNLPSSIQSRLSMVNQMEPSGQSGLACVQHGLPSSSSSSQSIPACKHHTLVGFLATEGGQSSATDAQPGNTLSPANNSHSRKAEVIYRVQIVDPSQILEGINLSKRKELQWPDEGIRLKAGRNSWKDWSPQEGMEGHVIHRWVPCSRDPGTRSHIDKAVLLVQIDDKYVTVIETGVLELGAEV
inactive: [2] 0.036 | [5] -0.006 | [8] -0.019 | [9] -0.041

PHRF1 (UniProt Q9P1Y6)
inactive: erlotinib -0.161 | [3] 0.082 | [6] 0.073

PDE4DIP (UniProt E9PS60)
inactive: erlotinib 0.086 | [3] -0.175

PCBP2 (UniProt F8VZX2)
inactive: erlotinib -0.014 | [3] -0.077 | [5] -0.019 | [6] -0.008

PKM isoform 2 (UniProt P14618)
inactive: [1] -0.004 | [2] 0.075 | [4] -0.005 | [5] -0.18 | [6] -0.048 | [7] 0.04 | [8] -0.047 | [9] 0.003

PPP1R12C (UniProt Q9BZL4)
inactive: erlotinib -0.13 | [2] -0.011 | [3] -0.059 | [5] 0.064 | [6] 0.037 | [8] -0.05 | [9] -0.238

PPP2R5B (UniProt Q15173)
Chain of UniProt Q15173 (Q15173 whole entry, looked up): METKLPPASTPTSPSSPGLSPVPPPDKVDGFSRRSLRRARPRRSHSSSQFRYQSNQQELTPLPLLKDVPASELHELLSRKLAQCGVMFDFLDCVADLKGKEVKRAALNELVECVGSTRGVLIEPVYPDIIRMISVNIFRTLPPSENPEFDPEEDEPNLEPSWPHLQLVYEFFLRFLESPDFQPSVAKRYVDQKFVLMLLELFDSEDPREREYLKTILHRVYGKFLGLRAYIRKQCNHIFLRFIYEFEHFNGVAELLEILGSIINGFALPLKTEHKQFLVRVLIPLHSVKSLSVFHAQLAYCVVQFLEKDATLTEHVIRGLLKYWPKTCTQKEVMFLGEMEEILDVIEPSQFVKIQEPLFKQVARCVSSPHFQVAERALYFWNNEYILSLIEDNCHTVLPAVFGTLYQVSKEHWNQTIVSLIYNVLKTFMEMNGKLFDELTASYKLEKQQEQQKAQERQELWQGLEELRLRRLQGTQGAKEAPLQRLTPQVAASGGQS
inactive: erlotinib -0.044 | [1] 0.039 | [3] -0.05 | [4] -0.003 | [5] 0.072 | [7] 0.124

PCF11 (UniProt O94913)
inactive: [1] 0.04 | [4] -0.082 | [5] 0.111 | [6] -0.191 | [7] 0.083

PPP2R5C isoform 2 (UniProt Q13362)
inactive: erlotinib -0.012 | [3] -0.02 | [5] -0.011 | [6] -0.039

PSD3 (UniProt Q9NYI0)
Chain of UniProt Q9NYI0 (Q9NYI0 whole entry, looked up): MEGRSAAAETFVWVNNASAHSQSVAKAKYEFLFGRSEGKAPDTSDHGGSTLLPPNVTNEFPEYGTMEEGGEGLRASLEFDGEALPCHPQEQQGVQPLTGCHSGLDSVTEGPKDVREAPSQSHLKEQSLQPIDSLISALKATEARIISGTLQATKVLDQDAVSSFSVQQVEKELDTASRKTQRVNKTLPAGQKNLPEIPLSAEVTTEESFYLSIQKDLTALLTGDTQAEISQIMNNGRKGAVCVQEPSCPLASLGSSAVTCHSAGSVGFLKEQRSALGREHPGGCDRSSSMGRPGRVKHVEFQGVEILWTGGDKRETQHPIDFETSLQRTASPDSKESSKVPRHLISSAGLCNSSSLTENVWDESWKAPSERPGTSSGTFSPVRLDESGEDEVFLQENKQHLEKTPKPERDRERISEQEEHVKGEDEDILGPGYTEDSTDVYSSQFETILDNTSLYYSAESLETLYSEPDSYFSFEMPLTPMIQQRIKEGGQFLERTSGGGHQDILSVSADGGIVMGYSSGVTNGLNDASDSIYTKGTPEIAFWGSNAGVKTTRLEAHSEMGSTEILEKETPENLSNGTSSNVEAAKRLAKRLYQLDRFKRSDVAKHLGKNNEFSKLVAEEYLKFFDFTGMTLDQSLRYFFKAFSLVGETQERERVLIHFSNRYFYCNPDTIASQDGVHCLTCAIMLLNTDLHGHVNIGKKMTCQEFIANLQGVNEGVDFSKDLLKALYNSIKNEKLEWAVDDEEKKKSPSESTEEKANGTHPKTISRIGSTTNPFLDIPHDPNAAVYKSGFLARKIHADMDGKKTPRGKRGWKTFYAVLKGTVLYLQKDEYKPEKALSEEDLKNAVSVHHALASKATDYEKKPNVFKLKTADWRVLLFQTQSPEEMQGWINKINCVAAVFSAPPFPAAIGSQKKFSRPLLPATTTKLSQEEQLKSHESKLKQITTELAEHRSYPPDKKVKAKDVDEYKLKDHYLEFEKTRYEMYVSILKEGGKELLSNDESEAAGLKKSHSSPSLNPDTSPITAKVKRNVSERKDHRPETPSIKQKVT
inactive: [1] -0.022 | [4] 0.1 | [6] -0.001 | [7] 0.018
